Pol III holo inh = qHTS Assay for Inhibitors of DNA Polymerase III Holoenzyme System. hit rate 0.25% among 71,000. Potency, µM (highest dose often 57.1 µM), without a hit: at the top dose activity change, negative = inhibition. reconstituted DNA polymerase III holoenzyme replication, biochemical; further: potency means the concentration at half of the fitted maximal effect; on the % scale 0 is the no-effect control and ±100 the full control effect
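Reconstituted *E. coli* holoenzyme (0.35 nM Pol III, 1 nM beta, 154 nM SSB, 2 nM primase) was preincubated with compound for 15 min at RT. Synthesis on 1.4 nM ssM13Gori ran 35 min, then was stopped with PicoGreen/EDTA and read as dsDNA fluorescence.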
BRCT PPI red = qHTS Assay for Inhibitors of BRCT-Phosphoprotein Interaction (Red Fluorophore); Breast cancer type 1 susceptibility protein (Homo sapiens), P38398; BRCT-phosphopeptide binding, red fluorescence polarization; Potency, µM (series often up to 76.9 µM), for inactives: top-dose activity change, negative = inhibition, most hits filed as inhibitors; hit rate 0.03% among 75,000; further: on the % scale 0 is the no-effect control and ±100 the full control effect
Target sequence (P38398 whole entry, looked up): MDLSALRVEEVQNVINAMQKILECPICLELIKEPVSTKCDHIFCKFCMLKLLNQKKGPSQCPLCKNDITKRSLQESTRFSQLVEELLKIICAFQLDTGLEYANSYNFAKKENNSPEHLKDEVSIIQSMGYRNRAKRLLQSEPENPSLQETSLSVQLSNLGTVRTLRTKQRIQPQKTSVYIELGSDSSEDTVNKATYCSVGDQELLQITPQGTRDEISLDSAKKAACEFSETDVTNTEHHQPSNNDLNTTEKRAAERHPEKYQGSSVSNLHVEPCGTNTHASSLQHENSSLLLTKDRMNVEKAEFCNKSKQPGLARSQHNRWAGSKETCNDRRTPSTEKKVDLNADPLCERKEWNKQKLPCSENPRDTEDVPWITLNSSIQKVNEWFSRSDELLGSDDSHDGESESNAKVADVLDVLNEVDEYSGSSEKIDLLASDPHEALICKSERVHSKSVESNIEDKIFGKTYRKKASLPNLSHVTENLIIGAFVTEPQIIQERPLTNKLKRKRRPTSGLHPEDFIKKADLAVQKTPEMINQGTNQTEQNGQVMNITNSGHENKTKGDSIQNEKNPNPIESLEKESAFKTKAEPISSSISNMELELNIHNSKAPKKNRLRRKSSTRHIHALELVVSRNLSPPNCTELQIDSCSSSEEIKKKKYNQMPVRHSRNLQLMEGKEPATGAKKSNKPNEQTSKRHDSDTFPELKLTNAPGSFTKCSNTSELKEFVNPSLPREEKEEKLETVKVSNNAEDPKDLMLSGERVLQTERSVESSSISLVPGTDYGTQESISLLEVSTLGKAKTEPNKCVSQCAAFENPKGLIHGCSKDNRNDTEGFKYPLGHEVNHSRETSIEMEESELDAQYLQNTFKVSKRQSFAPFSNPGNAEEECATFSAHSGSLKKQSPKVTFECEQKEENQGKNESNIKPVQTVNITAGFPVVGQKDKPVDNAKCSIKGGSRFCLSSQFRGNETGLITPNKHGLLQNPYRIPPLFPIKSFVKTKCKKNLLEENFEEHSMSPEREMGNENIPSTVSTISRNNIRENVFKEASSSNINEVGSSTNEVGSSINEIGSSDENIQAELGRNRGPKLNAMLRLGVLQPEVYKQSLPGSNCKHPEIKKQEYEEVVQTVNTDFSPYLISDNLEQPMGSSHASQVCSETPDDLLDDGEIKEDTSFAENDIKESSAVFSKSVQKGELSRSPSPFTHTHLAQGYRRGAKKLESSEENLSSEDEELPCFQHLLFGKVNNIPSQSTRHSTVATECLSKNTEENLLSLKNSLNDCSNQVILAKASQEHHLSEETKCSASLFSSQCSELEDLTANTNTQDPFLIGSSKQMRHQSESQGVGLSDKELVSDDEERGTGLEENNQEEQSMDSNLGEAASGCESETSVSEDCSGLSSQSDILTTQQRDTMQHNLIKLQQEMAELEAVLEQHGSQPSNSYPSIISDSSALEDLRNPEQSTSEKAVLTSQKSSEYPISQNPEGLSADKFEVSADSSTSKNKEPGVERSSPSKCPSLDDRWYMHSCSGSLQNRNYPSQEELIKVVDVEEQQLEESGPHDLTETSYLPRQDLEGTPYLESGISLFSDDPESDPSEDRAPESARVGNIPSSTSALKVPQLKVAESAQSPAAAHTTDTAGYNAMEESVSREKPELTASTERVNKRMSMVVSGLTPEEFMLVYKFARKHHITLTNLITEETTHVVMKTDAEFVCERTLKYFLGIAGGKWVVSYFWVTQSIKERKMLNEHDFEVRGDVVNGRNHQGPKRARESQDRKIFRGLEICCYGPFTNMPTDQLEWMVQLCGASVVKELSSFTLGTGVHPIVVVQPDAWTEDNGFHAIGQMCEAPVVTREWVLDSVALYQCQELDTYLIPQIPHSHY
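Rhodamine-labelled pBACH1 10-mer (100 nM) bound to BRCT domain (100 nM) at pH 7.3; compounds incubated 12 min room temperature, polarization read. Free peptide defines full inhibition; unlabelled decapeptide titrated as control.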
TsaE inh = qHTS Assay for Inhibitors of YjeE | tRNA threonylcarbamoyladenosine biosynthesis protein TsaE (Escherichia coli (strain … | purified YjeE enzyme, qHTS inhibition assay | Potency, µM | hit rate 0.05% among 71,000 | AID 605, 2007
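Fluorescence polarization of a BODIPY Texas Red–ADP probe (2 uM) bound to purified YjeE (10 uM) was read after 15 min room-temperature incubation with compounds. Loss of polarization marks inhibitors; ADP serves as titrated control.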
ERK AVP inh = qHTS Assay for Inhibitors of the ERK Signaling Pathway using a Homogeneous Screening Assay | HEK293-V1b, vasopressin-stimulated pERK AlphaScreen | Potency, µM (titrated, usually from 57.5 µM), without a hit: top-dose activity, negative = inhibition, usual class: inhibitors | hit rate 0.99% among 72,000; further: potency means the concentration at half of the fitted maximal effect; on the % scale 0 is the no-effect control and ±100 the full control effect; nearly all actives have a fitted effect of over 55% in size
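Phosphorylated ERK1/2 detected via AlphaScreen bead proximity in lysates of V1b-expressing HEK293 cells given 25 nM vasopressin for 5 min after 30 min compound exposure (37 °C). AC50 from Hill equation; basal DMSO 0%, vasopressin 100%.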
BRCT inh green = qHTS Assay for Inhibitors of BRCT-Phosphoprotein Interaction (Green Fluorophore). Breast cancer type 1 susceptibility protein (Homo sapiens), P38398. AID 875, 2007. hit rate 0.05% among 75,000. BRCA1 BRCT-phosphopeptide binding, green fluorescence polarization. Potency, µM (highest dose often 76.9 µM), inactives show at the top dose activity change, negative = inhibition, hits mostly inhibitors;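 further: potency means the concentration at half of the fitted maximal effect; plate controls were peptide without protein for full effect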
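Compounds were incubated for 12 min at room temperature with a complex of 100 nM fluorescein-tagged pBACH1 decapeptide and 250 nM His-tagged BRCT protein. Buffer was phosphate pH 7.3 with EDTA, DTT and Tween 20. Disruption of binding lowers the polarization signal.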
15-hLO inh = qHTS Assay for Inhibitors of 15-hLO (15-human lipoxygenase); Polyunsaturated fatty acid lipoxygenase ALOX15 (Homo sapiens), P16050; purified 15hLO-1, xylenol orange hydroperoxide absorbance; Potency, µM (series often up to 57.1 µM), without a hit: at the top dose activity change, negative = inhibition, usual class: inhibitors; hit rate 1.4% among 74,000; AID 887, 2007; further: potency means the concentration at half of the fitted maximal effect; on the % scale 0 is the no-effect control and ±100 the full control effect; nearly all actives have a fitted effect of over 55% in size
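Hydroperoxide formed from arachidonic acid (50 uM) by purified human 15hLO-1 (40 nM) oxidizes ferrous iron, and the ferric-xylenol orange complex is read at 573 versus 405 nm. Compounds were preincubated 15 min; reaction ran 6 min at room temperature.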
An asterisk follows results filed as active; i = inactive; ? = inconclusive; nt = no result shown; [ ] = remark or other dose. A selection: hits, their analogues and other compounds. The true share with any hit is near 2.4%. The call rests on the fitted dose curve; in most records, active means well fitted curve in the direction sought with a large enough effect; inconclusive means small, poorly fitted or top-dose-only effect, or another doubt; inactive means no such curve, though single readings can be large; an effect the other way counts as inactive or inconclusive.

SMILES	Pol III holo inh	BRCT PPI red	TsaE inh	ERK AVP inh	BRCT inh green	15-hLO inh
Cc1cc(N2CCN(C(=O)c3ccco3)CC2)n2nc(-c3cccc(Cl)c3)cc2n1	-6%	-2%	i	25µM*	0%	-5%
O=C(NC1=NCCS1)c1ccc2c(c1)C(=O)N(Cc1ccco1)C2=O	-6%	1%	i	-13%	-2%	1%
CN(C)c1ccc(-c2cncnc2NCc2ccccc2)cc1	-2%	-1%	i	25µM*	-2%	8%
CCOc1ccc(-n2cc(C(=O)N3CCCCCC3)c3cc(OC)c(OC)cc3c2=O)cc1	2%	0%	i	9%	0%	6%
COc1cc(NC(=O)c2cc3c(C)nc4ccccc4c3o2)cc(OC)c1OC	-9%	-4%	i	?	0%	-11%
O=C(Nc1ccc2c(c1)OCO2)c1ccc(CN2CCOCC2)cc1	0%	-2%	i	?	-2%	-29%
C[C@@]1(C(=O)O)NCCc2cc(O)c(O)cc21	7.9µM*	-1%	i	?	-1%	43%[25.6 µM]
CC(=O)N(c1ccc2oc(=O)sc2c1)S(=O)(=O)c1cccs1	-2%	-1%	i	5%	-3%	10µM*
O=C(COC(=O)c1ccccc1Oc1ccccc1)NCc1ccco1	-5%	0%	i	?	3%	13µM*
O=c1cnc2cnc(Nc3ccccc3)nc2n1C[C@H]1CCCO1	-10%	0%	i	-20%	0%	6%
N[C@@]1(C(=O)O)CCC[C@@H]1C(=O)O	-9%[11.4 µM]	1%[15.4 µM]	i	-8%[11.5 µM]	0%[15.4 µM]	7%[11.4 µM]
C=C(C)CC1Nc2ccccc2NC1CC(=C)C (centres undefined)	-4%	1%	i	-21%	1%	20µM*
CCN(Cc1ccccc1)C(=O)CCCOc1ccccc1	-2%[11.4 µM]	-1%	i	?	-1%	4µM*
COCC(C)NC(=O)C1CC(c2cccc(Br)c2)=NO1 (centres undefined)	-1%	0%	i	-2%	2%	0%
Cc1cccc2cc3c(N)c(C(=O)N4CCOCC4)sc3nc12	-15%	0%	i	-15%	2%	?
CCOC(=O)c1c(C)[nH]c(C)c1C(=O)COc1ccc(NC(=O)c2ccco2)cc1	?	-1%	i	25µM*	2%	-16%
Cn1cccc1Cc1nnc(SCC(=O)N2CCCC2)n1CCc1ccccc1	-8%	2%	i	?	0%	-27%
CCN1C(=O)c2cccc3c(S(=O)(=O)Nc4ncccc4C)ccc1c23	-3%	2%	i	25µM*	-2%	?
COc1ccccc1-n1c(N)c(C(N)=O)sc1=S	-1%	2%	i	5%	-2%	-28%
COc1cccc(NC(=O)Nc2cccs2)c1	-7%	0%	i	14%	2%	20µM*
COc1ccc(N2CCN(c3nc(NCCc4ccc(OC)c(OC)c4)nc(OC)n3)CC2)cc1	2%	-4%	i	16µM*	-1%	-11%
O=C1NC(c2ccco2)Nc2ccccc21 (centres undefined)	-8%	-1%	i	-1%	-2%	-16%
Cc1ccc(-c2nc3cnccn3c2Nc2ccc3c(c2)OCCO3)o1	2%	-2%	i	?	-4%	25µM*
Cc1ccc(C(=O)CSc2nnc(CNc3nc(-c4ccccc4)cs3)n2C)cc1	-6%	-5%	i	13µM*	1%	?
CCCc1cc2c(c(=O)o1)C(O)C1OC1C2=O (centres undefined)	nt	2%[15.4 µM]	nt	23%[11.5 µM]	-2%[15.4 µM]	?
SMILES	Pol III holo inh	BRCT PPI red	TsaE inh	ERK AVP inh	BRCT inh green	15-hLO inh
O=C(NCc1ccccc1)c1c(F)c(F)c(F)c(F)c1F	-2%	0%	i	-15%	-1%	2%
CCNc1ncc2nc(C)c(=O)n(Cc3cccs3)c2n1	-10%	1%	i	16µM*	1%	2%
Cc1nc2cc(-c3cccc(Cl)c3)nn2c(N2CCN(C(=O)c3ccco3)CC2)c1C	-3%	0%	i	6%	-1%	3%
COC1=CC(C)C2CC3OC(=O)CC4C(C)=C(OC)C(=O)C([C@]2(C)C1=O)[C@]34C (some centres undefined)	nt	0%	nt	7%	2%	-2%
O=c1cc(CSc2nnnn2-c2ccccc2)[nH]c2[nH]n(-c3ccccc3)c(=O)c12	-10%	-1%	i	?	-2%	-14%
CC(C)(C)N1C(=O)Cc2c1nc(N)c1c(N)nc(N3CCCCC3CO)c(C#N)c21 (centres undefined)	-10%	0%	i	-15%	4%	20µM*
CCN(CC)[C@@H](C)C(=O)N1c2ccccc2Sc2ccccc21	-4%	nt	i	nt	nt	nt
Cn1c(NCc2ccccc2O)nc2ccccc21	0%	1%	i	-25%	0%	-1%
COc1ccc(C(=O)CSc2nc3nc(C)cc(C)c3c(=O)[nH]2)cc1OC	-1%	2%	i	-3%	2%	15%
COc1ccc2c(c1)Cc1sc(NC(=O)c3cccs3)nc1-2	-6%	1%	i	?	-5%	32µM*
O=C1CC(N2CCN(c3ccc(O)cc3)CC2)C(=O)N1Cc1cccs1 (centres undefined)	-5%	0%	i	-15%	0%	13µM*
COc1ccccc1N1C(=O)c2ccccc2NC1c1ccncc1 (centres undefined)	-4%	-1%	i	-25%	0%	20µM*
CCc1cc(=O)oc2cc(C)cc(O)c12	-5%	-1%	i	25µM*	-4%	-8%
COc1ccc2[nH]c(=O)c(CN(Cc3nnnn3Cc3ccco3)C3CCCCC3)cc2c1	-17%	-10%	i	-4%	-14%	6.3µM*
CCOC(=O)N1CCC(NC(=O)C(NC(=O)C2CCCCC2)C(C)C)CC1 (centres undefined)	-3%	-1%	i	25%	-3%	9%

Assay outcomes (PubChem)
